Screening data from PubChem BioAssay.
In the library only some 21% were active in any assay of this set; here they are far more common.
CYP2C19 inhib: blockers of cytochrome P450 2C19 activity – biochemical, luminescence, ADME assay, primary screen | 96,000 compounds, 21% hits | P33261 | inhibition, % at 5 µM | CYP2C19 Supersomes, luciferin-H EGE luminescence, 30 min;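 active means CYP2C19 inhibition above a set limit at 5 µM in the primary screen, cut at about 50% in these data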
CYP2C9 inhib: blockers of cytochrome P450 2C9 activity – biochemical, luminescence, ADME assay, primary screen; 96,000 compounds, 20% hits; P11712; inhibition, % at 5 µM; CYP2C9 Supersomes, luciferin-H conversion; AID 777, 2007;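 active means blocking of liver enzyme CYP2C9 beyond about 50% at 5 µM, limit read from the data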
Target sequence (P11712 whole entry, looked up): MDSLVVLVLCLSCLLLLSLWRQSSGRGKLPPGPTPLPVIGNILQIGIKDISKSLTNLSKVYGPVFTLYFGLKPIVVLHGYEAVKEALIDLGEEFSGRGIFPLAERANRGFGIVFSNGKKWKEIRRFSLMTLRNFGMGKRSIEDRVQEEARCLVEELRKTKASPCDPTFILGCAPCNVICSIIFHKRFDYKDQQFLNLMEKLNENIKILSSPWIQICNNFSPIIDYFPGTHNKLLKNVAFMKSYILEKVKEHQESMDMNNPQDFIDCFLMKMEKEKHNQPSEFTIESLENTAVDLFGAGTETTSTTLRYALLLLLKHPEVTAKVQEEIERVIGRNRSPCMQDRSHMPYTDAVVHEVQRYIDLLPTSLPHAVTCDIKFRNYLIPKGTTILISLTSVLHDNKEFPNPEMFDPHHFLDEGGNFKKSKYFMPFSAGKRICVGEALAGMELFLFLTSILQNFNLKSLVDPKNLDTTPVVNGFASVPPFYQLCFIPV
MRP-1 activ: H69AR viability gain despite doxorubicin, primary screen, MRP-1 activator project, H69AR cells, CellTiter-Glo; viability increase, % at 10 µM; 140,000 compounds, 0.61% hits; AID 799, 2007; viability rescue;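 active means viability gain under doxorubicin at or above a set limit, the compound median plus 3 SD, cut at about 4.7% in these data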;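 further: MRP-1 overexpressing cells given doxorubicin 25 µM after compound pretreatment; 18-22 h compound pretreatment then 72 h with doxorubicin before readout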
CYP2C19 act: human CYP2C19 activators, primary screen, biochemical, luminescence; Cytochrome P450 2C19 (Homo sapiens), P33261; recombinant CYP2C19, luciferin-H EGE luminescence; active compounds read high; 0 = fully inhibited enzyme, 1 = untreated enzyme; activation factor at 5 µM; 96,000 tested, under 10 active;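 active means activation factor of at least 2 at 5 µM in the primary screen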
CYP2C9 activ: human CYP2C9 activators, primary screen, biochemical, luminescence; AID 1024, 2008; activation factor at 5 µM; 96,000 compounds, 1.4% hits; recombinant CYP2C9, luciferin-H conversion; active compounds read high; factor 1 = untreated enzyme, 0 = blocked; Cytochrome P450 2C9 (Homo sapiens), P11712;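 active means activation factor of 2 or more for CYP2C9 at a 5 µM dose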
MRP resist rev: reversal of MRP1-mediated doxorubicin resistance, primary screen, H69AR cells, doxorubicin co-treatment | H69AR cells + 2 uM doxorubicin, CellTiter-Glo, 72 h | 85,000 compounds, 0.04% hits | differential viability (reversal), % at 10 µM | AID 602, 2007;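 active means viability drop by adding the cancer drug above about 55%, with treated viability meeting a 40% cutoff, limit read from the data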;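 further: larger differential means the compound sensitizes cells more to doxorubicin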
Hits are given with their value; 0 = inactive; - = not tested or not shown.

SMILES	CYP2C19 inhib	CYP2C9 inhib	MRP-1 activ	CYP2C19 act	CYP2C9 activ	MRP resist rev
COc1ccc(-c2oc3ncnc(NCCCN4CCOCC4)c3c2-c2ccc(OC)cc2)cc1	0	94	0	0	0	0
Cc1[nH]c2ccccc2c1C(=O)CN1CCSCC1	77.1	0	0	0	0	0
Cc1ccc(C)c(SCC(=O)NC(=O)Nc2ccc3c(c2)OCCO3)c1	-	-	0	-	-	-
COC(=O)c1ccc(CSc2ccc3nnc(-c4cccnc4)n3n2)o1	0	0	-	0	0	0
COc1cc(C2NC(C(=O)O)CS2)ccc1OCc1ccccc1C#N (stereo unspecified)	59	0	0	0	0	0
COC(=O)c1onc(C(=O)c2ccccc2)c1C(=O)OC	61.6	50.9	0	0	0	0
Cc1ccc2cc(CN(Cc3cccs3)Cc3nnnn3CC3CCCO3)c(=O)[nH]c2c1 (stereo unspecified)	0	0	0	0	0	0
CCOc1ccc(/C=C/C(=O)Nc2ccc(OC)cc2[N+](=O)[O-])cc1	0	0	0	0	2.4	-
CCOc1ccccc1NC(=O)CSc1nnc(-c2ccccc2Cl)n1Cc1ccco1	70	0	0	0	0	0
O=C(/C=C/c1ccc(F)cc1)c1ccccc1Br	-	-	0	-	-	-
CC1(C)C(C=C(Cl)Cl)C1C(=O)N1CCN(c2ccccc2)CC1 (stereo unspecified)	0	0	0	0	0	0
C/C(N)=C(/C#N)C(=O)CSc1nc(C2CCCCC2)n(-c2ccccc2)n1	0	77.2	0	0	0	0
Cc1ccnc(N2C(=O)c3ccccc3C2O)c1 (stereo unspecified)	50.0	0	0	0	0	0
Cc1onc(-c2c(F)cccc2Cl)c1C(=O)Nc1sc2c(c1C#N)CCC(C(C)(C)C)C2 (stereo unspecified)	-	-	11.4	-	-	0
CC(=O)c1cc(C(=O)c2ccccc2)sc1Nc1ccccc1	-	-	0	-	-	-
COc1ccc(C2C3=C(CC(C)(C)CC3=O)Nc3c2c(=O)[nH]c(=O)n3Cc2ccccc2)cc1OC (stereo unspecified)	0	0	0	0	0	0
COc1cccc(CNc2cnc3ccccc3c2)c1O	-	-	0	-	-	0
Cc1cc(O)c(C(C)C)cc1NC(=O)c1ccc(Cl)cc1	0	0	0	0	0	-
CCCCn1c(=O)c(CC(C)=O)nc2ccccc21	-	-	0	-	-	-
S=C(NCc1ccncc1)Nc1ccc(Cl)c(Cl)c1	-	-	0	-	-	-
Cc1c(C)n(CC(O)CN2CCCCCC2)c2ccccc12 (stereo unspecified)	72	0	0	0	0	0
CC1CCCC(NC(=O)COC(=O)CN2C(=O)C3CCCCC3C2=O)C1C (stereo unspecified)	-	-	0	-	-	-
CCCCOC(=O)C(C#N)c1nc2ccccc2nc1N1CCOCC1 (stereo unspecified)	52	0	0	0	0	0
Nc1c(-c2ccccc2Cl)cnn1-c1cccc([N+](=O)[O-])c1	0	0	0	0	0	-
COC(=O)c1ccc(NC(=O)CSc2nnc(C(C)NC(=O)c3ccccc3Cl)n2C)cc1 (stereo unspecified)	0	0	0	0	0	0
SMILES	CYP2C19 inhib	CYP2C9 inhib	MRP-1 activ	CYP2C19 act	CYP2C9 activ	MRP resist rev
O=C(CCC(=O)OCC(=O)c1ccc(Br)cc1)Nc1ccc(Br)c2cccnc12	0	0	0	0	3	-
CCOc1ccccc1CNS(=O)(=O)c1ccc2[nH]c(=O)sc2c1	96	0	0	0	0	0
COC(=O)N[C@H](CC(C)=O)c1cccc(C(F)(F)F)c1	-	-	0	-	-	-
Cc1ccccc1C(=O)NNC(=O)CSc1nnc(C)n1-c1ccccc1	-	-	0	-	-	-
CC(=O)Nc1ccc(SCC(=O)c2cc(C)n(Cc3cccs3)c2C)cc1	0	63	0	0	0	-
Cc1cnc(NC(=O)COc2ccccc2)s1	65.6	0	0	0	0	0
Cc1ccc(-c2nn(-c3ccccc3)c3[nH]c(=O)c(CNCc4ccccc4)cc23)cc1	-	-	0	-	-	0
Cc1ccc(S(=O)(=O)Nc2cc(Cl)c(O)cc2C)cc1	98.2	0	0	0	2.3	0
CCC(=O)Nc1cccc(SC)c1	-	-	0	-	-	-
